Laboratory results from PubChem BioAssay AID1159580 (chemical genetic matrix, 2015).
In all, about 5,500 compounds went through this assay and about 2,000 (36%) were called active. Not shown: some 18% with an inconclusive outcome. This is one part of the list. Values without a mark were called inactive. Cut-off read from the data, not from the text of the source: active = normalized growth mostly below about 0.91 (no sharp cut-off); inconclusive = no clear call, values can overlap the other calls; inactive = mostly above about 0.92.

Experiment: chemical genetic growth profiling, strain panel (AID 1159580);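 note: tested at 20 µM; growth read once vehicle control cultures reached saturation at 30 °C; 1 = growth at the plate median or of vehicle wells; lower values mean less growth of the strain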
Conditions: S. cerevisiae deletion strains, growth OD
[1] = locus YAL040C, strain CLN3, stronger effect = lower value
[2] = locus YCL061C, strain MRC1 (second series), stronger effect = lower value
[3] = locus YDR363W, strain ESC2, stronger effect = lower value
[4] = locus YER002W, strain NOP16, stronger effect = lower value
[5] = locus YMR307W, strain GAS1, stronger effect = lower value
[6] = locus YNL175C, strain NOP13, stronger effect = lower value
[7] = locus YNL197C, strain WHI3, stronger effect = lower value
[8] = locus YNL224C, strain SQS1, stronger effect = lower value
[9] = locus YOR083W, strain WHI5 (second series), stronger effect = lower value
[10] = locus YPL055C, strain LGE1, stronger effect = lower value
[11] = locus YGR229C, strain SMI1, stronger effect = lower value
[12] = locus YJR075W, strain HOC1, stronger effect = lower value
[13] = locus YNL128W, strain TEP1, stronger effect = lower value
[14] = locus YNL153C, strain GIM3, stronger effect = lower value
[15] = locus YPL241C, strain CIN2, stronger effect = lower value

C=CCN1C[C@@H](C)N([C@H](c2ccc(C(=O)N(CC)CC)cc2)c2cccc(OC)c2)C[C@@H]1C
normalized growth [1]: 1.04
normalized growth [2]: 1
normalized growth [3]: 0.992
normalized growth [4]: 0.999
normalized growth [5]: 1.03
normalized growth [6]: 0.995
normalized growth [7]: 1.01
normalized growth [8]: 1.02
normalized growth [9]: 1.02
normalized growth [10]: 1.01

CP(=O)(O)C1=CCNCC1
normalized growth (locus YAL013W, strain DEP1, stronger effect = lower value): 1.03
normalized growth [1]: 1
normalized growth [2]: 1
normalized growth [3]: 0.997
normalized growth [4]: 0.997
normalized growth [11]: 1.02
normalized growth [12]: 1.01
normalized growth [5]: 1
normalized growth [13]: 0.996
normalized growth [14]: 0.999
normalized growth [6]: 1.01
normalized growth [7]: 1.02
normalized growth [8]: 1.01
normalized growth (locus YNL322C, strain KRE1, stronger effect = lower value): 1.01
normalized growth [9]: 0.987
normalized growth [15]: 1

O=c1onc2cnc3ccccc3n12
normalized growth [1]: 0.984
normalized growth [2]: 0.983
normalized growth [3]: 0.893
normalized growth [4]: 1
normalized growth [11]: 0.939
normalized growth [12]: 0.958
normalized growth [5]: 0.977
normalized growth [13]: 0.967
normalized growth [14]: 0.777 (active)
normalized growth [6]: 0.999
normalized growth [7]: 0.989
normalized growth [8]: 0.987
normalized growth [9]: 0.961
normalized growth [10]: 0.801 (active)
normalized growth [15]: 0.999
